From PubChem BioAssay (EPA / NIEHS)
Calls of active or inactive are those of the source. Rule for the calls: active = hit-call score of the fitted dose curve at least 0.9, where 1 is the maximum; inactive = score below 0.9.

Legend:
Details in all cases: mRNA level, 48 h; actives raise or lower the signal
BCL2L11 (gene 10018) = assay: LTEA_HepaRG_BCL2L11: Life Technologies and Expression Analysis (LTEA) Assay for Bcl-2 (BCL2L11) gene using HepaRG (AID 2283473)
How it was run: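 Read-out is BCL2L11 transcript level by qRT-PCR, normalized to three housekeeping genes and fitted bidirectionally against 0.5% DMSO vehicle. HepaRG cells received chemicals for 48 h in serum-free induction medium, 100 uM down in half-log dilutions.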

[1] = read-out: Apolipoprotein A-V (APOA5) gene, APOA5 (gene 116519); assay: LTEA_HepaRG_APOA5: Life Technologies and Expression Analysis (LTEA) Assay for Apolipoprotein A-V (APOA5) gene using HepaRG (AID 2283474)
How it was run: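 Readout is APOA5 transcript level by qRT-PCR on Fluidigm dynamic arrays, normalized to three housekeeping genes. HepaRG cultures received chemicals for 48 h at up to 100 uM (half-log steps, 0.5% DMSO), with gain or loss scored relative to DMSO.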

[2] = read-out: Apoptosis regulator Bcl-2 (Homo sapiens) (UniProt P10415); assay: LTEA_HepaRG_BCL2: Life Technologies and Expression Analysis (LTEA) Assay for Bcl-2 gene using HepaRG (AID 2283475)
How it was run: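 qRT-PCR of BCL2 transcript, normalized to three housekeeping genes (ACTB, GAPDH, POLR2A), after 48 h chemical exposure of HepaRG cells; concentrations top 100 uM with half-log dilutions, 0.5% DMSO vehicle, duplicates; changes up or down fitted relative to vehicle.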

[3] = read-out: Bcl-2 (BID) gene, BID (gene 637); assay: LTEA_HepaRG_BID: Life Technologies and Expression Analysis (LTEA) Assay for Bcl-2 (BID) gene using HepaRG (AID 2283476)
How it was run: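 Duplicate 48 h treatments of HepaRG cells in serum-free induction medium spanned 100 uM downward in half-log steps, 0.5% DMSO. Transcript change quantified by qRT-PCR against three housekeeping genes, fitted up or down versus DMSO.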

Caspase-3 (Homo sapiens) = Caspase-3 (Homo sapiens) (UniProt P42574); assay: LTEA_HepaRG_CASP3: Life Technologies and Expression Analysis (LTEA) Assay for cysteine-aspartic acid protease (CASP3) using HepaRG (AID 2283477)
Chain of Caspase-3 (Homo sapiens) (P42574 whole entry, looked up): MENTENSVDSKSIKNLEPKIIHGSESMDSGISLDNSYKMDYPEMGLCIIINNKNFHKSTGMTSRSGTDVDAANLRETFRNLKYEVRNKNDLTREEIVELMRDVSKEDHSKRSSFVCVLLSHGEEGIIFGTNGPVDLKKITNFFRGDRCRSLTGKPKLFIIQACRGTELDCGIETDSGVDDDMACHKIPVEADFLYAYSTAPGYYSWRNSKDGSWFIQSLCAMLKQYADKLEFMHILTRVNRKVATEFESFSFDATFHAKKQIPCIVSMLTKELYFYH
How it was run: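 Read-out is CASP3 mRNA level by TaqMan qRT-PCR in human HepaRG cells after 48 h chemical exposure. Eight half-log concentrations topping at 100 uM were tested in 0.5% DMSO; gain or loss was fitted relative to DMSO.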

[4] = read-out: Cytochrome P450 (CYP24A1), CYP24A1 (gene 1591); assay: LTEA_HepaRG_CYP24A1: Life Technologies and Expression Analysis (LTEA) Assay for Cytochrome P450 (CYP24A1) using HepaRG (AID 2283478)
How it was run: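 HepaRG, 48 h chemical exposure, 8-pt half-log CRC from 100 uM, 0.5% DMSO vehicle, duplicates. Endpoint: CYP24A1 mRNA by Fluidigm TaqMan qRT-PCR, normalized ACTB/GAPDH/POLR2A; gain/loss fit vs DMSO.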

[5] = read-out: Cytochrome P450 (CYP1A2), CYP1A2 (gene 1544); assay: LTEA_HepaRG_CYP1A2: Life Technologies and Expression Analysis (LTEA) Assay for Cytochrome P450 (CYP1A2) using HepaRG (AID 2283479)
How it was run: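 CYP1A2 transcript induction or loss, quantified by Fluidigm qRT-PCR against three housekeeping genes, was fitted bidirectionally against 0.5% DMSO controls. Human HepaRG cells received eight half-log concentrations from 100 uM over 48 h.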

[6] = read-out: cysteine-aspartic acid protease (CASP8), CASP8 (gene 841); assay: LTEA_HepaRG_CASP8: Life Technologies and Expression Analysis (LTEA) Assay for cysteine-aspartic acid protease (CASP8) using HepaRG (AID 2283480)
How it was run: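 qRT-PCR readout of CASP8 mRNA, normalized to three housekeeping genes, after 48 h chemical exposure of HepaRG cells; 8-point half-log series, top 100 uM, 0.5% DMSO vehicle. Bidirectional curve fitting against DMSO baseline.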

[7] = read-out: Cytochrome P450 (CYP2B6), CYP2B6 (gene 1555); assay: LTEA_HepaRG_CYP2B6: Life Technologies and Expression Analysis (LTEA) Assay for Cytochrome P450 (CYP2B6) using HepaRG (AID 2283481)
How it was run: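 HepaRG cells plated 48 h, switched to serum-free induction medium, then dosed 48 h (8 points, half-log from 100 uM, 0.5% DMSO). RNA isolated; CYP2B6 expression measured by qRT-PCR; gain or loss fitted relative to DMSO.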

[8] = read-out: Cytochrome P450 2C19 (Homo sapiens) (UniProt P33261); assay: LTEA_HepaRG_CYP2C19: Life Technologies and Expression Analysis (LTEA) Assay for CYP2C19 using HepaRG (AID 2283482)
How it was run: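 Transcript levels of CYP2C19 were quantified by qRT-PCR after HepaRG cells were treated for 48 hours with test chemicals up to 100 uM (eight half-log concentrations, 0.5% DMSO vehicle). Gain or loss of signal was fitted relative to DMSO.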

CYP2C8 (gene 1558) = assay: LTEA_HepaRG_CYP2C8: Life Technologies and Expression Analysis (LTEA) Assay for CYP2C8 using HepaRG (AID 2283483)
How it was run: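 HepaRG (human liver line), 48 h chemical exposure, 8-pt half-log series from 100 uM, 0.5% DMSO vehicle. Readout: CYP2C8 transcript by qRT-PCR, housekeeping-normalized. Bidirectional fit vs DMSO baseline.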

CYP2C9 (gene 1559) = assay: LTEA_HepaRG_CYP2C9: Life Technologies and Expression Analysis (LTEA) Assay for CYP2C9 using HepaRG (AID 2283484)
How it was run: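 HepaRG, 48 h dosing, 8-pt half-log series, top 100 uM, 0.5% DMSO vehicle. Read-out: CYP2C9 transcript by TaqMan qRT-PCR, housekeeping-normalized (ACTB/GAPDH/POLR2A). Gain or loss fitted vs DMSO baseline.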

CYP2E1 (gene 1571) = assay: LTEA_HepaRG_CYP2E1: Life Technologies and Expression Analysis (LTEA) Assay for CYP2E1 using HepaRG (AID 2283485)
How it was run: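 CYP2E1 transcript measured by Fluidigm qRT-PCR against three housekeeping genes in human HepaRG cells treated 48 h (top 100 uM, half-log steps, 0.5% DMSO vehicle). Gain or loss fitted relative to DMSO baseline.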

CYP4A11 (gene 1579) = assay: LTEA_HepaRG_CYP4A11: Life Technologies and Expression Analysis (LTEA) Assay for CYP4A11 using HepaRG (AID 2283486)
How it was run: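 HepaRG, 48 h chem exposure, 8 conc (100 uM top, half-log), 0.5% DMSO vehicle; qRT-PCR readout, housekeeping-gene normalized; bidirectional curve fit vs DMSO baseline.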

[9] = read-out: Cytochrome P450 3A4 (Homo sapiens) (UniProt P08684); assay: LTEA_HepaRG_CYP3A4: Life Technologies and Expression Analysis (LTEA) Assay for CYP3A4 using HepaRG (AID 2283487)
How it was run: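 Differentiated HepaRG cells, plated 48 h, then dosed 48 h in serum-free induction medium with 0.5% DMSO, 8 half-log concentrations up to 100 uM, duplicate. CYP3A4 mRNA by qRT-PCR, normalized to ACTB/GAPDH/POLR2A; bidirectional fit versus DMSO.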

[10] = read-out: DNA damage-inducible transcript 3 (DDIT3), DDIT3 (gene 1649); assay: LTEA_HepaRG_DDIT3: Life Technologies and Expression Analysis (LTEA) Assay for DNA damage-inducible transcript 3 (DDIT3) using HepaRG (AID 2283488)
How it was run: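 DDIT3 transcript was quantified by qRT-PCR with ACTB/GAPDH/POLR2A normalization after 48 h chemical treatment of differentiated HepaRG cells in 0.5% DMSO. Dosing was eight-point, half-log, top 100 uM, duplicate wells. Curves fitted bidirectionally versus DMSO.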

[11] = read-out: Pro-epidermal growth factor (Homo sapiens) (UniProt P01133); assay: LTEA_HepaRG_EGF: Life Technologies and Expression Analysis (LTEA) Assay for Epidermal growth factor (EGF) using HepaRG (AID 2283489)
How it was run: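 HepaRG, 48 h dosing, 100 uM top, half-log x8, 0.5% DMSO. Readout: TaqMan qRT-PCR (Fluidigm array), housekeeping-normalized. Gain or loss of signal fit vs DMSO.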

[12] = read-out: Early growth response protein 1 (EGR1) transcription factor, EGR1 (gene 1958); assay: LTEA_HepaRG_EGR1: Life Technologies and Expression Analysis (LTEA) Assay for Early growth response protein 1 (EGR1) transcription factor using HepaRG (AID 2283490)
How it was run: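 HepaRG, 48 h exposure, 8-pt half-log series from 100 uM, 0.5% DMSO vehicle; EGR1 transcript by TaqMan qRT-PCR (Fluidigm array), housekeeping-normalized; bidirectional fit relative to DMSO baseline.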

[13] = read-out: Ezrin (EZR), EZR (gene 7430); assay: LTEA_HepaRG_EZR: Life Technologies and Expression Analysis (LTEA) Assay for Ezrin (EZR) using HepaRG (AID 2283491)
How it was run: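 EZR transcript levels came from Fluidigm qRT-PCR and were normalized to three housekeeping genes after 48 h chemical exposure of HepaRG cells. Dosing used an 8-point half-log series with a 100 uM top concentration in 0.5% DMSO, tested in duplicate; both directions were fitted versus vehicle.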

Measured: AC50

Chain of Cytochrome P450 3A4 (Homo sapiens) (P08684 whole entry, looked up): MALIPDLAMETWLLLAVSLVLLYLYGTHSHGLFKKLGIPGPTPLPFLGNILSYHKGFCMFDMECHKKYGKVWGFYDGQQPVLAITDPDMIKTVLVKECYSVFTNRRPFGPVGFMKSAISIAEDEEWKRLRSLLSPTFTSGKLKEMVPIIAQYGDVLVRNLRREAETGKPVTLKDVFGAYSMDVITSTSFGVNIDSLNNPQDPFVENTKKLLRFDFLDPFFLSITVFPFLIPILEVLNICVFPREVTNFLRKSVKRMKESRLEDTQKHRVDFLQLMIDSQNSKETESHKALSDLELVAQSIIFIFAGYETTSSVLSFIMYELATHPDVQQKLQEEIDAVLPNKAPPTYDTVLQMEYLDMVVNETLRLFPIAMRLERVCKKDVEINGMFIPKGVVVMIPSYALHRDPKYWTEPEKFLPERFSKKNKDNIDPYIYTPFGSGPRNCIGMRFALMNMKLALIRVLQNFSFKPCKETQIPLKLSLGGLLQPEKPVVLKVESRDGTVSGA
Chain of Cytochrome P450 2C19 (Homo sapiens) (P33261 whole entry, looked up): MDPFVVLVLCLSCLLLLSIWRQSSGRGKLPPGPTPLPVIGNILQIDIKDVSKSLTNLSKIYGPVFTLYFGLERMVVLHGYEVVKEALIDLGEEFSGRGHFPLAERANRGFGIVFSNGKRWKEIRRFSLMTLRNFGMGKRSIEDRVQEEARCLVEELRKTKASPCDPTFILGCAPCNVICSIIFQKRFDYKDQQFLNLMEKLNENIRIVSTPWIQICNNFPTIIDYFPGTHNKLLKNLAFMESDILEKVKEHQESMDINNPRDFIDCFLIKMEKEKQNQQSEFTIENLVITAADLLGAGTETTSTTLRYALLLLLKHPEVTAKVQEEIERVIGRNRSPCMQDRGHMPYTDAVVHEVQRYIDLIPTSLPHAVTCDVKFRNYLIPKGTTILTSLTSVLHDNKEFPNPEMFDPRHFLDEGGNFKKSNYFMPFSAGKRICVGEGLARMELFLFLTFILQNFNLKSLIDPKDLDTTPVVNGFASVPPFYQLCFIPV
Chain of Apoptosis regulator Bcl-2 (Homo sapiens) (P10415 whole entry, looked up): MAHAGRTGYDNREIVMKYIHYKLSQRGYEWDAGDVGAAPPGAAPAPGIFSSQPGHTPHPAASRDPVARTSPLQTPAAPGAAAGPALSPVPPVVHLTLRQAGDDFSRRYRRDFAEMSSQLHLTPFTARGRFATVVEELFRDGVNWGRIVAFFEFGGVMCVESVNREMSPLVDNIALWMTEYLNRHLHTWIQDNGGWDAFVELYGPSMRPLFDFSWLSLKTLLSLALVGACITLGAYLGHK

O=S1OCC2C(CO1)C1(Cl)C(Cl)=C(Cl)C2(Cl)C1(Cl)Cl (configuration not stated)
active: [1] 63.8 µM | [2] 84.7 µM | [5] 35.4 µM | [7] 90.1 µM | [8] 89.2 µM | CYP2C8 (gene 1558) 81.1 µM | CYP2C9 (gene 1559) 82.4 µM | CYP2E1 (gene 1571) 55.7 µM | CYP4A11 (gene 1579) 62.6 µM | [9] 11.7 µM | [10] 80 µM
inactive: BCL2L11 (gene 10018) | [3] | Caspase-3 (Homo sapiens) | [4] | [6] | [11] | [12] | [13]

Cc1[nH]c(=O)n(C(C)(C)C)c(=O)c1Cl
active: [5] 36.2 µM | [7] 15.6 µM | [8] 31.1 µM | CYP2E1 (gene 1571) 37 µM
inactive: all other assays above

CC[C@H](C)[C@H]1O[C@]2(C=C[C@@H]1C)C[C@@H]1C[C@@H](C/C=C(\C)[C@@H](O[C@H]3C[C@H](OC)[C@@H](O[C@H]4C[C@H](OC)[C@@H](O)[C@H](C)O4)[C@H](C)O3)[C@@H](C)/C=C/C=C3\CO[C@@H]4[C@H](O)C(C)=C[C@@H](C(=O)O1)[C@]34O)O2 (tested in a mixture with another compound)
active: BCL2L11 (gene 10018) 10.7 µM | [1] 13.6 µM | [2] 9.08 µM | [5] 10.9 µM | [7] 11 µM | [8] 11.6 µM | CYP2C8 (gene 1558) 14.1 µM | CYP2C9 (gene 1559) 7.85 µM | CYP2E1 (gene 1571) 8.08 µM | CYP4A11 (gene 1579) 7.39 µM | [9] 10 µM | [10] 10.1 µM | [11] 48.4 µM | [13] 7.92 µM
inactive: [3] | Caspase-3 (Homo sapiens) | [4] | [6] | [12]

N#Cc1c(Cl)c(Cl)c(Cl)c(C#N)c1Cl
active: [5] 13.7 µM | CYP2C8 (gene 1558) 50 µM | CYP2E1 (gene 1571) 66.1 µM | CYP4A11 (gene 1579) 50 µM | [9] 19 µM | [10] 19.1 µM | [11] 6.66 µM
inactive: all other assays above

COP(=O)(OC)OC=C(Cl)Cl
active: [7] 6.48 µM
inactive: all other assays above

CNC(=O)Oc1ccccc1OC(C)C
active: [7] 3.17 µM | CYP2E1 (gene 1571) 22.2 µM | [9] 0.594 µM
inactive: all other assays above

CCN(CC)C(=O)SCc1ccc(Cl)cc1
active: [7] 4.36 µM | [8] 17.7 µM | CYP2E1 (gene 1571) 27.3 µM | [9] 9.92 µM
inactive: all other assays above

CC(C)OC(=O)Nc1cccc(Cl)c1
active: [3] 7.78 µM | [7] 50 µM
not listed: CYP2E1 (gene 1571)
inactive: all other assays above

N#CN
inactive: all assays above

CC1(C)C(C=C(Cl)Cl)C1C(=O)OC(C#N)c1ccc(F)c(Oc2ccccc2)c1 (configuration not stated)
active: [5] 20.2 µM | [7] 18.4 µM | [8] 20.7 µM | CYP2C8 (gene 1558) 17.1 µM | CYP2C9 (gene 1559) 14 µM | CYP2E1 (gene 1571) 55.3 µM | [9] 10.9 µM | [11] 61.4 µM
inactive: all other assays above

C#CCN1C(=O)COc2cc(F)c(N3C(=O)C4=C(CCCC4)C3=O)cc21
active: [1] 23.1 µM | [7] 0.84 µM | [8] 6.97 µM | CYP2E1 (gene 1571) 26.1 µM | CYP4A11 (gene 1579) 20.5 µM | [9] 3.65 µM | [12] 12 µM
inactive: all other assays above

CCC(C)(NC(=O)c1cc(Cl)c(C)c(Cl)c1)C(=O)CCl (configuration not stated)
inactive: BCL2L11 (gene 10018) | [1] | [2] | [4] | [11] | [12]
active: [3] 82.9 µM | Caspase-3 (Homo sapiens) 92.4 µM | [5] 74.1 µM | [6] 89.8 µM | [7] 90.1 µM | [8] 85.4 µM | CYP2C8 (gene 1558) 81.6 µM | CYP2C9 (gene 1559) 79.5 µM | CYP2E1 (gene 1571) 44 µM | CYP4A11 (gene 1579) 50.2 µM | [9] 88.2 µM | [10] 78.3 µM | [13] 75.7 µM
